The whole screen tested about 220,000 compounds, of which about 2,000 (0.91%) were called active. Another 2% or so got no clear call; they are omitted. The list is a sample of the results. Potency and affinity values are given separately. Values without a mark were called inactive. Rule as the data show it: inconclusive = inhibition above about 80% without an active follow-up result; inactive = below that; test concentration not stated here.
Assay: M. tuberculosis H37Rv growth inhibitors, H37Rv strain (AID 1626);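 also: bacteria incubated seven days before Alamar blue readout; 0% = bacteria only wells and 100% = bacteria with antibiotic wells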
Conditions: active compounds read high, concentration not given here

Row | Structure (SMILES) | inhibition
1 | CCOC(=O)c1cc(-c2ccccc2)sc1NC(=O)C(C)OC(=O)c1ccncc1 (configuration not stated) | 0.66%
2 | C=CCSc1nc(C)cc(C(=O)OCC)c1C#N | -3.16%
3 | COc1ccccc1C(=O)O/N=C(\c1ccccc1)c1ccncc1 | 3.28%
4 | CCOc1cccc(/C=C/C(=O)O)c1 | 4.51%
5 | CCOC(=O)N/N=C/C=C/c1ccccc1 | -6.43%
6 | Oc1csc(Cc2nc(-c3ccc(Br)cc3)cs2)n1 | 38.3%
7 | CCCCNC(=O)c1c(O)c2cccc3c2n(c1=O)CCC3 | 3.46%
8 | Cc1cccc(NC(=O)c2c(O)c3cccc4c3n(c2=O)CCC4)n1 | -9.1%
9 | CNC(=O)c1c(O)c2cccc3c2n(c1=O)CC3 | -2%
10 | O=C(Nc1ccccn1)c1c(O)c2cccc3c2n(c1=O)CCC3 | -3.22%
11 | O=C(NCc1cccnc1)c1c(O)c2cccc3c2n(c1=O)CCC3 | -3.06%
12 | CCNCCNC(=O)c1c(O)c2cccc3c2n(c1=O)CCC3 | 1.67%
13 | COc1ccc(-n2cnnc2SCC(=O)Nc2cccnc2Cl)cc1 | 2.1%
14 | O=C(Nc1nccs1)c1ccc(Cl)c(S(=O)(=O)N2CCOCC2)c1 | -20.2%
15 | CC1C(c2ccccc2)=NNc2nc3c(c(=O)n(C)c(=O)n3C)n21 (configuration not stated) | -9.85%
16 | Cc1cccc2c1CC(C)(C)N=C2C1=C(O)CC(C)(C)CC1=O | 2.19%
17 | CC(=O)Nc1ccc(NC(=O)CCc2nc3ccccc3c(=O)[nH]2)cc1 | 2.86%
18 | COc1ccc(/C=C/C(=O)c2c(O)n(CCC3=CCCCC3)c(=O)[nH]c2=O)cc1OC | 36.6%
19 | Cn1c(N)c(C(=O)/C=C/c2ccccc2)c(=O)[nH]c1=O | -9.59%
20 | COc1cc(/C=C/C(=O)CC(=O)/C=C/c2ccc(O)c(OC)c2)ccc1O | 7.76%
21 | Cc1cc(C)c(C(=O)/C=C/c2ccc3c(c2)OCO3)c(=O)[nH]1 | -2.72%
22 | CCCCn1c(O)c(C(CC)=NCc2ccc3c(c2)OCO3)c(=O)[nH]c1=O | -0.92%
23 | O=C(/C=C/c1c[nH]c2ccccc12)c1c(O)n(CCc2ccccc2)c(=O)[nH]c1=O | 22.5%
24 | O=c1[nH]c(=O)n(CCc2ccccc2)c(O)c1C=NCc1ccc2c(c1)OCO2 | -3.13%
25 | CCCCn1c(O)c(C(C)=NCc2ccc3c(c2)OCO3)c(=O)[nH]c1=O | 10.3%
26 | COc1ccc(CN(C)CC(=O)Nc2sc3c(c2C#N)CCC3)cc1OC | 3.36%
27 | Cc1ccc(/C=N/NC(=O)CCCOc2ccc(Cl)cc2Cl)cc1[N+](=O)[O-] | -5.05%

— PubChem BioAssay AID1626 (SRMLSC, 2009)
